According to PubChem BioAssay AID488832 (National Center for Advancing Translational Sciences (NCATS), 2010):
Records with an inconclusive call do not appear. Activity calls are given as the source filed them. Calls come from the whole dose curve; as a rule, active = well fitted activation curve with a large enough effect; inconclusive = small, poorly fitted or top-dose-only effect; inactive = no such curve, though single readings can be large or run the other way.

assay: Confirmation Concentration-Response Assay for Enhancers of SMN2 Splice Variant Expression for Further Probe SAR; settings: HEK293 SMN2 exon7-luciferase splicing reporter, luminescence, 30-36 h; series mostly up to 46.1 µM
Text: NIH Chemical Genomics Center [NCGC] NIH Molecular Libraries Probe Production centers Network [MLPCN] MLPCN Grant: R03 MH084179-01 Assay Submitter (PI): Elliot Androphy NCGC Assay Overview: Spinal muscular atrophy (SMA) is caused by insufficient levels of the survival motor neuron protein SMN. The SMN locus on chromosome 5q13 contains two inverted copies of SMN called SMN1 and SMN2 which are 99% identical at the amino acid level. SMN1 is a fully functional protein and SMN2 skips exon 7 90% of the time. Skipping of exon 7 produces non-functional protein product. 10% of the SMN2 protein includes exon 7 and is fully functional. In the SMA disease state, mutations in the SMN1 locus are the cause of the disease state. Because only 10% of SMN2 is of the fully functional form, it is not sufficient to overcome the deficiency produced by the loss of the SMN1 product. A therapy that either increase the amount of SMN2 product made or to increase the inclusion of exon 7 has been proposed for the treatment of SMA. We have designed an assay to identify small molecules that can increase the amount of functional SMN2 product by appending a luciferase reporter gene after the native SMN2 gene, such that inclusion of exon 7 in the expressed product places the luciferase sequence in frame, thus generating functional luciferase enzyme.
NCGC Assay Protocol Summary: This screen utilizes a luciferase reporter gene assay, combining the promoter with the major portion of the native SMN2 cDNA (exons 1 -7, intron 8 , exon 8 fused to luciferase) stably expressed in HEK293 cells. Compounds that increase luciferase signal presumably enhance expression of the functional SMN2 splice variant. Passaging media contained DMEM w/ glutamax (+phenol red) 10% FCS, 1x pen/strep, 200 ug/ml hygro, 1x sodium pyruvate. Assay media contained DMEM w/ glutamax (-phenol red) 10% FCS, 1x pen strep, 1x pyruvate Sequence, Parameter, Value, Description (1) Cells, 5 uL, 2000 cells/well, 1536 TC treated White solid bottom plate (2) Time, 10-12 hours, 37C 5% CO2 (3) Compound, 23 nl, MLSMR Library (4) Control Compound, 23 nL, Sodium butyrate st 4.5mM (final) conc (5) Time, 30-36 hours, 37C 5% CO2 (6) Reagent, 3 ul, One Glo (TM) from Promega (7) Time, 5-15 minutes, Room temp (8) Detector, Viewlux: luminescent read, 60 second integration, high speed 2x binning Keywords: Spinal muscular atrophy, SMA, SMN2, high throughput screening, MLSMR, MLPCN, NIH Roadmap, qHTS and NCGC

Potency, active:
O=C(Nc1ccccc1)C1CCN(c2ncc(-c3ccc4c(c3)OCCCO4)s2)CC1 0.0487 µM
O=C(Nc1ccccc1)C1CCN(c2nc(-c3ccc(Br)cc3)cs2)CC1 1.54 µM
NC(=O)N1CCN(c2nc(-c3ccc(Br)cc3)cs2)CC1 13.7 µM
Cc1ccc(-c2cnc(N3CCC(C(N)=O)CC3)s2)cc1 0.0688 µM
CCOC(=O)C1CCN(c2nc(-c3ccc(Br)cc3)cs2)CC1 4.87 µM
